The list is not random: actives were taken first. Their share in the collection is about 1.5%.
eLon inh – inhibitors of E. coli Lon protease, primary screen, biochemical, fluorescence polarization. inhibition, % at 7.94 µM. 360,000 compounds, 0.42% hits. AID 602123, 2011. purified E. coli Lon protease; in the data active = inhibition above about 13%, passing the limit was not always enough;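 also: 0% = enzyme with probe and DMSO and 100% = no enzyme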
EBV gp42 block – Epstein-Barr virus gp42 inhibitors, primary screen, biochemical, uHTS, fluorescence polarization | Glycoprotein 42 (Epstein-Barr virus (strain AG876)), Q1HVG2 | Fluorescence polarization binding assay, mP read-out | inhibition, % (tested at 21.74 µM) | 220,000 compounds, 0.42% hits | AID 1085, 2008; in the data active = inhibition above about 50%
GLD-1 RNA inh – GLD-1/TGE RNA complex disruptors, primary screen, biochemical, fluorescence polarization | Female germline-specific tumor suppressor gld-1 (Caenorhabditis elegans), Q17339 | purified GLD-1 + fluorescein TGE RNA | inhibition, % at 5.96 µM | 320,000 compounds, 0.44% hits | AID 2280, 2010;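 active = percent inhibition above a per-plate cutoff, the plate mean of test compounds plus 3 SD, cut at about 30% in these data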;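 also: 0% = DMSO wells with GLD-1 and probe and 100% = wells lacking GLD-1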
BCLXL inh – inhibitors of human Bcl-xL, primary screen, biochemical, fluorescence polarization, HTS. Bcl-2-like protein 1 (Homo sapiens), Q07817. GST-Bcl-xL / FITC-Bim BH3 peptide fluorescence polarization. inhibition, % at 10.9 µM. 320,000 compounds, 0.7% hits;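 active = inhibition above the mean of all tested compounds plus 3 SD, cutoff set per campaign, cut at about 30% in these data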;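 also: 0% = DMSO wells and 100% = unlabeled Bim-BH3 peptide competitor; inhibitors lower millipolarization by displacing the labeled peptide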
MEX-5 binding – MEX-5 zinc finger RNA-binding disruptors – biochemical, C. elegans, fluorescence polarization, MLPCN library, primary screen; activity score (negative = inhibition of binding), % at 10 µM; MEX-5/FITC-TCR2 RNA binding; stronger effect = lower value; 300,000 compounds, 0.38% hits;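 active = inhibition past about -25% in most replicates, and total fluorescence under double the plate's negative control median, limit read from the data; inconclusive = replicates evenly split on the limit, or fluorescence at least double controls; inactive = too little inhibition in most replicates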;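 also: 0% = DMSO and -100% = 5 µM competing unlabeled TCR2 RNA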
Target sequence (Q9XUB2 whole entry, looked up): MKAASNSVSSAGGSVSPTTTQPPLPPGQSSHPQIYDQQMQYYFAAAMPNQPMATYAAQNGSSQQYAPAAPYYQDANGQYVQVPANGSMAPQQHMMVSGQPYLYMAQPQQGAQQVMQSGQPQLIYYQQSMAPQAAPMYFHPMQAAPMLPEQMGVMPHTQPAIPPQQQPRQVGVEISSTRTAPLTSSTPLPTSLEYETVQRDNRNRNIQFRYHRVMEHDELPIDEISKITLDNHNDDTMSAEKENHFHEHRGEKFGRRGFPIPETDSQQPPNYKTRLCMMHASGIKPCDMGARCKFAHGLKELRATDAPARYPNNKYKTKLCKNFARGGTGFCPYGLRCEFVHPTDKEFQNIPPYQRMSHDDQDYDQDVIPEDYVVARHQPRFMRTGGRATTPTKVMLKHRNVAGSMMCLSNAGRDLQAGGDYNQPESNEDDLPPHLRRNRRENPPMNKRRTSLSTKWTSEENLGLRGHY
MCL1 BIM primary – inhibitors of MCL1 binding to BIM-BH3, primary screen, biochemical, fluorescence polarization; Induced myeloid leukemia cell differentiation protein Mcl-1 (Homo sapiens), Q07820; GST-MCL1 / FITC-Bim-BH3 fluorescence polarization; inhibition, % at 10.9 µM; 320,000 compounds, 0.68% hits; AID 2057, 2009;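 active = inhibition above the mean inhibition of all tested compounds plus 3 SD, set per campaign, cut at about 40% in these data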;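 also: 0% = DMSO wells and 100% = unlabeled Bim-BH3 peptide control; higher means more loss of mP so more displacement of Bim peptide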
An asterisk follows results filed as active.

What do the screens show for `Cc1ccc(N=C2NC(=O)/C(=C/c3cn(C)c4ccccc34)S2)cc1C`?
eLon inh: inactive; EBV gp42 block: 82*; GLD-1 RNA inh: -80; BCLXL inh: -67; MCL1 BIM primary: -112

How did Cc1ccc(N/C=C/C(=O)c2sc(-c3ccccc3)nc2C)cc1 do in these assays?
eLon inh: -120; EBV gp42 block: -30; GLD-1 RNA inh: 9; BCLXL inh: -24; MEX-5 binding: -38*; MCL1 BIM primary: -35

How did CCOc1c2ccccc2nn1CCOC do in these assays?
eLon inh: -14; GLD-1 RNA inh: -4; BCLXL inh: 1; MCL1 BIM primary: -4

Results for CC1(C)OC(=O)C2=C(C[C@@H](CCc3ccccc3)O[C@H]2C2CCCC2)O1 ?
eLon inh: -2

What do the screens show for `CCN(CC)S(=O)(=O)c1ccc(C(=O)/C=C/c2ccc(-c3ccc([N+](=O)[O-])cc3)o2)cc1`?
eLon inh: -36; EBV gp42 block: 86*; GLD-1 RNA inh: -7; BCLXL inh: -7; MEX-5 binding: -6; MCL1 BIM primary: -15

How did NS(=O)(=O)c1ccc(NC(=O)C2Cc3ccccc3CN2C(=O)c2ccco2)cc1 (centres undefined) do in these assays?
eLon inh: -3; GLD-1 RNA inh: -1; BCLXL inh: 38*; MEX-5 binding: -1; MCL1 BIM primary: 15

How did CCc1cccc(CC)c1NC(=O)CN1C2CCCC1CC(NC(=O)Nc1cccc(OC)c1)C2 (centres undefined) do in these assays?
eLon inh: 5; EBV gp42 block: -5; GLD-1 RNA inh: -5; BCLXL inh: 3; MEX-5 binding: 2; MCL1 BIM primary: 7

What do the screens show for `N#C/C(=C\c1ccc(-c2nc3ccccc3s2)o1)C(N)=O`?
eLon inh: -17; EBV gp42 block: -19; GLD-1 RNA inh: -3; BCLXL inh: 19; MEX-5 binding: -8; MCL1 BIM primary: 18

Results for COc1ccccc1C(=O)n1nc(-c2ccco2)nc1SC ?
eLon inh: -3; EBV gp42 block: -5; GLD-1 RNA inh: 8; BCLXL inh: 2; MCL1 BIM primary: 3

What do the screens show for `COc1ccc(C(=O)NCc2ccc3c(c2)cc(C)n3C)cc1OC`?
eLon inh: 15; EBV gp42 block: -9; GLD-1 RNA inh: 23; BCLXL inh: 37*; MEX-5 binding: -2; MCL1 BIM primary: 32

What do the screens show for `CCN(CC)CCCNC(=O)CCC(=O)NNc1nc2ccccc2c2nc(C)nn12`?
eLon inh: 3; EBV gp42 block: -6; GLD-1 RNA inh: 1; BCLXL inh: 6; MEX-5 binding: -54*; MCL1 BIM primary: 8

Results for CCN1/C(=N\N)c2cccc3cccc1c23 ?
eLon inh: -32; EBV gp42 block: 24; GLD-1 RNA inh: 22; BCLXL inh: 52*; MEX-5 binding: -1; MCL1 BIM primary: 33

Results for COc1ccccc1C(=O)N/C(=C\c1cn(S(=O)(=O)N(C)C)c2ccccc12)C(=O)NCCCN1CCOCC1 ?
eLon inh: 7; GLD-1 RNA inh: 4; BCLXL inh: -3; MEX-5 binding: -1; MCL1 BIM primary: -3

What do the screens show for `CC(=O)NCC(=O)NC(C(=O)Nc1ccc2c(c1)OCCO2)c1ccc(C)cc1` (centres undefined)?
eLon inh: -2; EBV gp42 block: -9; GLD-1 RNA inh: -3; BCLXL inh: 7; MEX-5 binding: 1; MCL1 BIM primary: 1

How did O=C(Cc1ccccc1)NNc1c2ccccc2nc2ccccc12 do in these assays?
eLon inh: 2; EBV gp42 block: -3; GLD-1 RNA inh: 7; BCLXL inh: -2; MEX-5 binding: 2; MCL1 BIM primary: 4

How did Cc1[nH][nH]c(=O)c1/C=N/N1CCOCC1 do in these assays?
eLon inh: 3; EBV gp42 block: -12; GLD-1 RNA inh: 6; BCLXL inh: -1; MEX-5 binding: -27*; MCL1 BIM primary: -2

Results for Cn1c(=O)n(CC(=O)NCC2CCCO2)c(=O)c2c3c(sc21)COC(C)(C)C3 (centres undefined) ?
eLon inh: 4; GLD-1 RNA inh: 2; BCLXL inh: 4; MEX-5 binding: 2; MCL1 BIM primary: 4

What do the screens show for `OCCCc1nc2n(n1)C(c1cccs1)C=C(c1ccc(Br)cc1)N2` (centres undefined)?
EBV gp42 block: 141*; GLD-1 RNA inh: 163*; BCLXL inh: 189*; MEX-5 binding: -68*; MCL1 BIM primary: active

How did CC[C@@H](C)[C@H](CN[C@H](CNC)[C@@H](C)O)NCCc1ccc(OC)cc1 do in these assays?
eLon inh: -8; GLD-1 RNA inh: 4; BCLXL inh: 3; MEX-5 binding: 0; MCL1 BIM primary: 15

Results for CSc1nc(SCC(=O)O)c2sc3nc(-c4ccccc4)c4c(c3c2n1)CCC4 ?
eLon inh: -2; EBV gp42 block: 53*; MEX-5 binding: -4

What do the screens show for `CC(C)(C)NS(=O)(=O)c1ccc(NC(=O)CS(=O)(=O)Cc2ccccc2)cc1`?
eLon inh: 2; GLD-1 RNA inh: 4; BCLXL inh: 2; MEX-5 binding: 3; MCL1 BIM primary: 7

What do the screens show for `C=CCN1C(=O)/C(=C/c2ccc(N(C)C)cc2)S/C1=N\c1nnc(CC)s1`?
EBV gp42 block: 53*; MEX-5 binding: -10

Results for Cn1cccc1/C=C1\SC(=Nc2ccccc2)NC1=O ?
eLon inh: -1; EBV gp42 block: -7; GLD-1 RNA inh: 1; BCLXL inh: 4; MEX-5 binding: 0; MCL1 BIM primary: 6

How did Cc1ccc2[nH]c(=O)c(CN(CCO)Cc3nnnn3CCc3ccccc3)cc2c1 do in these assays?
eLon inh: 1; EBV gp42 block: 3; GLD-1 RNA inh: -1; BCLXL inh: 6; MEX-5 binding: -32*; MCL1 BIM primary: -2

Results for CN(Cc1ccc(Cl)cc1Cl)C(=O)C1CC(=O)N(Cc2ccco2)C1 (centres undefined) ?
eLon inh: -4

What do the screens show for `Cc1ccc(CNC(=O)Cc2ccc(-n3cccc3)cc2)cc1`?
eLon inh: -5; EBV gp42 block: -5; GLD-1 RNA inh: 1; BCLXL inh: 2; MEX-5 binding: 0; MCL1 BIM primary: -6

How did COc1ccc(OC)c(S(=O)(=O)N2CCC(C(=O)NCc3cccnc3)CC2)c1 do in these assays?
eLon inh: -1; GLD-1 RNA inh: 0; BCLXL inh: 1; MEX-5 binding: -2; MCL1 BIM primary: 7

Bioassay records from PubChem.
